# Source: PubChem BioAssay (several laboratories)
# Gli-Sufu block: Gli-Sufu pathway antagonism; Sufu-KO-LIGHT fibroblasts, Gli luciferase reporter luminescence; inhibition, % at 5 µM; 0.74% of 340,000 active; AID 588413;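 active = inhibition above about 55%, limit read from the data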;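 also: 0% = DMSO-treated cells and 100% = wells with medium but no cells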
# aSyn 5UTR inh: MLPCN primary screen, SNCA 5' untranslated region; alpha-synuclein 5'UTR reporter, inhibitor activity; inhibition, % (tested at 7.5 µM); 0.82% of 300,000 active; in the data active = inhibition above about 60%;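 also: H4 neuroglioblastoma cells stably carrying SNCA 5'UTR luciferase fusion; 0% = DMSO wells and 100% = positive control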
# 697 NFkB inh: inhibitors of the PMA/ionomycin-induced NF-kB reporter in 697 B cells; 697 B-cell NF-kB luciferase reporter, 16 h; inhibition, % at 4 µM; 0.33% of 330,000 active; AID 435022; in the data active = inhibition above about 35%
# Mdm2 MdmX PPI: inhibitors of human Mdm2/MdmX interaction | 3% of 330,000 active | O15151+Q00987 | SaOS-2 split-luciferase Mdm2/MdmX complementation, luminescence | inhibition, % at 8 µM;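 active = inhibition of at least 50% at 8 µM in the primary screen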
# Target sequence (O15151 whole entry, looked up): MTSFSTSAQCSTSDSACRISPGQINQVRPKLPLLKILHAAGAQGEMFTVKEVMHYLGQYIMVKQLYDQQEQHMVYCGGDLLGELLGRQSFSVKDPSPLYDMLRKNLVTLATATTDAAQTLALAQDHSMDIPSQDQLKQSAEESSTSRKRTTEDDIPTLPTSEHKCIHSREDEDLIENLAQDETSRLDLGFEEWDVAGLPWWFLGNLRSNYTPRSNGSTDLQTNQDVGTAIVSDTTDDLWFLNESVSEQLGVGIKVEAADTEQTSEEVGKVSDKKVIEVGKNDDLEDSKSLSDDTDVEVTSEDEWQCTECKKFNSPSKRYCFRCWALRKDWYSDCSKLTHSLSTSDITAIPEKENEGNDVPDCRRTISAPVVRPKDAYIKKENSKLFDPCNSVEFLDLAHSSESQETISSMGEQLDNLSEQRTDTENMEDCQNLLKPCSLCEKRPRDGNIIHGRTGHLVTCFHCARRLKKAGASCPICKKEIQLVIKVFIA
# Target sequence (Q00987 whole entry, looked up): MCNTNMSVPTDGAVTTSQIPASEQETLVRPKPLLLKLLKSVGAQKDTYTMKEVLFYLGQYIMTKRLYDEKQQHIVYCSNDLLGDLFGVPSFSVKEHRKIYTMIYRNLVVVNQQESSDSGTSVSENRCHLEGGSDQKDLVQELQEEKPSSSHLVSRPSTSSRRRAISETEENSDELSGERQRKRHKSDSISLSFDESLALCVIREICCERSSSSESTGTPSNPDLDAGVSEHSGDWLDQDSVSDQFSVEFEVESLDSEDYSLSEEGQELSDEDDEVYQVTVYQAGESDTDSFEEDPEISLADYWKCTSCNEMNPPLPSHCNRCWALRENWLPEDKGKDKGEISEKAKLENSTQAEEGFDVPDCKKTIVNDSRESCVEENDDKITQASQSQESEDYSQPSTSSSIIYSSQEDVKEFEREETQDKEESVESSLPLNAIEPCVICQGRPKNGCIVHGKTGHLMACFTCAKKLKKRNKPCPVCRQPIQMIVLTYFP
# Jurkat NFkB inh: lowers PMA/ionomycin-induced NF-kB signal in Jurkat cells; PMA/ionomycin-induced NF-kB luciferase reporter, luminescence; inhibition, % at 4 µM; 0.53% of 330,000 active; AID 435003; in the data active = inhibition above about 50%
# KLF5 inh: suppresses KLF5 promoter-driven expression. DLD-1 KLF5 promoter-luciferase reporter, luminescence. inhibition, % at 5 µM. 0.23% of 290,000 active;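 active = inhibition above a per-plate limit of that plate's mean compound inhibition plus 3 SD, cut at about 60% in these data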;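 also: 0% = DMSO wells and 100% = LY294002 at 200 µM; higher means less KLF5 promoter-driven luciferase light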
# Mdm2 MdmX conf: human Mdm2/MdmX binding inhibition, confirmed | luminescent assay | 55% of 10,000 active | shares compounds with Mdm2 MdmX PPI | inhibition, % at 8 µM; in the data active = inhibition above about 40%
# FLuc counter: full-length luciferase inhibition in Mdm2/MdmX counter-screen; 77% of 6,200 active; AID 504607; SaOS-2 full-length luciferase counterscreen, luminescence; shares compounds with Mdm2 MdmX PPI; inhibition, % at 8 µM;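 active = mean inhibition at 8 µM reaching about 37%, which flags the compound as non-specific, limit read from the data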;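 also: p53-null SaOS-2 cells with luciferase driven by a doxycycline-inducible promoter; compound on cells about two nights before reading with doxycycline added after day one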
# Starred values were filed as active, the others as inactive; ? = inconclusive; nt = no result shown. Most compounds without a hit are left out; they make up all but 4.1% or so of the library.
SMILES,Gli-Sufu block,aSyn 5UTR inh,697 NFkB inh,Mdm2 MdmX PPI,Jurkat NFkB inh,KLF5 inh,Mdm2 MdmX conf,others
Cc1nnc(NC(=O)c2cc(-c3ccco3)nc3ccccc23)s1,nt,9,9,31,13,nt,nt,
Cc1ccc(S(=O)(=O)N(C)/N=C2/C(=O)N(CC(=O)O)c3ccccc32)cc1,-24,13,2,-17,3,-18,nt,
O=C1/C(=C/c2ccc(Cl)cc2)SC(=S)N1CCC(=O)N1CCCCC1CCO (stereo not given),6,-32,2,25,5,-10,nt,
Cc1cnc(NC(=O)c2cccc(S(=O)(=O)N3CC(C)OC(C)C3)c2)s1 (stereo not given),12,3,17,26,5,-27,nt,
Cc1csc(=O)n1CCC(=O)OCC(=O)NNC(=O)c1ccccc1,-8,3,-17,3,10,nt,nt,
O=S(=O)(Nc1ncccn1)c1ccc(NC(=S)N2CCN(Cc3ccc(F)cc3Cl)CC2)cc1,0,3,2,45,1,-11,nt,
Oc1cccc2ccc(/C=C/c3ccccc3Br)nc12,9,33,-98,-12,-84,-74,nt,
COc1ccc(C[C@H]2CN3C(=NC[C@@H]3C(C)C)N2C[C@H](C)NC(=O)c2ccc(C)c(Br)c2)cc1,22,-25,-1,52*,1,-2,20,
O=[N+]([O-])c1ccc(F)cc1OCc1nc(-c2cccs2)no1,-93,-177,nt,nt,nt,5,nt,
CC1CCN(S(=O)(=O)c2ccc(NC(=S)NC(=O)c3ccc(Cl)cc3)cc2)CC1,34,2,-11,54*,13,-15,36,FLuc counter=72*
Cc1ccc(-c2nc(SC(C)C(=O)N3CCOCC3)n[nH]2)cc1 (stereo not given),5,5,-10,-2,16,-32,nt,
COc1cc2sc(-c3ccccc3OC)c(-c3ccc(OCCN4CCCCC4)cc3)c2cc1OC,14,nt,-2,100*,-1,nt,43*,FLuc counter=56*
Cc1ccc(C)c(S(=O)(=O)N2CCN(C(=O)c3ccc(OCc4c(C)noc4C)cc3)CC2)c1,6,29,0,19,18,nt,nt,
Cc1cccc(CN2CCN(C(=O)CCl)CC2)c1,-1,-17,3,64*,-1,-13,18,
O=C1CC(NS(=O)(=O)c2ccc(F)cc2)CN1c1ccc2c(c1)OCCO2 (stereo not given),1,6,15,12,0,nt,nt,
COc1ccc(N2CC(C(=O)N/N=C/c3ccccc3)CC2=O)cc1 (stereo not given),-8,25,10,13,-4,-4,nt,
CC(C)C(=O)N1CCN(c2ccc(NC(=O)c3ccc4c(c3)OCCO4)cc2Cl)CC1,-12,-109,-14,60*,13,-36,80*,FLuc counter=65*
COc1ccc(-c2csc(NC(=S)NC(=O)c3ccccc3)n2)cc1Br,9,9,9,56*,-12,-56,38,FLuc counter=85*
CC1Nc2ncnc(N3CCc4ccccc4C3)c2N(Cc2ccc(Br)cc2)C1=O (stereo not given),-4,-2,5,54*,32,nt,40,FLuc counter=58*
COc1cc(CN2CCC(C(=O)NCC(C)(C)CN(C)C)CC2)ccc1OCc1ccccc1,16,-67,12,92*,-4,-27,80*,FLuc counter=71*
COCCCNc1nc(N)c([N+](=O)[O-])c(Nc2ccccc2OC)n1,-14,55,-56,61*,26,-17,30,
O=C(CCN1C(=O)/C(=C\c2ccc(F)cc2)SC1=S)Nc1ccc(O)cc1,2,-9,-32,-10,1,-23,nt,
CNC[C@H]1Oc2ccc(NC(=O)Nc3ccccc3)cc2CC(=O)N([C@H](C)CO)C[C@H]1C,-18,nt,-6,-11,2,nt,nt,
Cc1ccc(NC(=O)C2CCN(S(=O)(=O)c3ccc4c(c3)CCCC(=O)N4)CC2)c(Br)c1,-5,6,5,6,2,-9,nt,
N#CC(C(=O)Nc1ccc(Cl)c(Cl)c1)=C1Nc2ccccc2N1,-14,-23,-12,59*,3,-21,31,FLuc counter=37*
SMILES,Gli-Sufu block,aSyn 5UTR inh,697 NFkB inh,Mdm2 MdmX PPI,Jurkat NFkB inh,KLF5 inh,Mdm2 MdmX conf,others
CC(=O)c1cccc(NC(=O)Nc2ccc(C(=O)N3CCCC3)cc2)c1,-6,-37,-2,52*,-2,2,37,
O=C(Nc1ccc(F)cc1F)N1CCCN(c2ccc(C(F)(F)F)cn2)CC1,7,8,-32,24,-3,5,nt,
N#Cc1c(-c2ccco2)ccn(Cc2cccc(F)c2)c1=O,-2,22,6,5,-9,-1,nt,
CCOc1ccc2[nH]c(=O)c(CN(CCN3CCCC3)C(=S)Nc3ccccc3OCC)cc2c1,26,-4,-4,100*,4,17,17,
COc1ccccc1CNC(=O)COC(=O)c1nccnc1N,3,-24,-3,7,-1,2,nt,
Cc1nc2ccc(NC(=O)c3ccc(Cl)c(S(=O)(=O)N(C)c4ccccc4)c3)cc2s1,7,18,-53,12,16,-21,nt,
CCN(CC)Cc1c(O)ccc2occ(C(=O)c3ccc(OC)cc3)c12,2,-13,-13,15,10,-51,nt,
O=C(C[C@H]1C[C@H](C(=O)N2CCCCC2)[C@@]2(CCc3ccccc3)c3[nH]c4ccc(Cl)cc4c3CCN2C1=O)NCCCn1ccnc1,13,nt,10,49,nt,nt,nt,
CC1=NOC(=O)/C1=C\c1ccc(-c2ccc(Cl)c(C(=O)O)c2)o1,5,6,-13,16,-2,-32,nt,
COCCn1c(C)cc(C(=O)CSc2nc3ccccc3s2)c1C,0,?,-187,66*,-99,-156,70*,FLuc counter=146*
Cc1ccc(-c2nn(-c3ccccc3)cc2C(=O)NCC2CCCO2)cc1 (stereo not given),-14,-21,8,7,9,nt,nt,
CC1CCN(CCCNC(=O)C2CC(=O)N(CCc3ccccc3)C2)CC1 (stereo not given),-6,-11,3,-10,-4,-3,nt,
CC1c2cc3c(cc2CCN1C(=O)c1ccc(Br)cc1)OCCCO3 (stereo not given),3,30,-11,70*,39,7,46*,FLuc counter=47*
COc1cccc(/C=N/Nc2nc(Nc3ccccc3)nc(-n3nc(C)cc3C)n2)c1O,19,57,9,57*,-7,12,23,
O=C(/C=C/c1cccc(Cl)c1)NCCN1CCOCC1,2,-1,-49,76*,-35,-1,-18,
NC(=O)c1sc2nc3c(c(-c4ccco4)c2c1N)CCCC3,-20,12,7,61*,8,-10,67*,FLuc counter=37*
